Drawing on PubChem BioAssay (EPA / NIEHS), this text covers outcome and AC50 for four molecules.

Results filed as inconclusive are left out. Active and inactive are the calls of the source. How the source made its calls, unless noted: active means hit-call score of the fitted dose curve at least 0.9, where 1 is the maximum; inactive means score below 0.9.

Read-out in assay [1]: Phosphatase and tensin (PTEN), PTEN (gene 5728)
Nature of the assay: LTEA_HepaRG_PTEN: Life Technologies and Expression Analysis (LTEA) Assay for Phosphatase and tensin (PTEN) using HepaRG (AID 2283523). The note with it: mRNA level, 48 h; actives raise or lower the signal. The method, boiled down:
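HepaRG, 48 h exposure, 8-pt half-log series from 100 uM top, 0.5% DMSO vehicle, duplicates. Readout: Fluidigm qRT-PCR of PTEN transcript; housekeeping normalization (ACTB, GAPDH, POLR2A). Gain or loss fitted relative to DMSO baseline.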

Read-out in assay [2]: solute carrier (SLC22A1), SLC22A1 (gene 6580)
Nature of the assay: LTEA_HepaRG_SLC22A1: Life Technologies and Expression Analysis (LTEA) Assay for solute carrier (SLC22A1) using HepaRG (AID 2283524). Particulars: mRNA level, 48 h; actives raise or lower the signal. Put shortly:
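qRT-PCR readout (TaqMan, Fluidigm arrays) of SLC22A1 transcript, normalized to three housekeeping genes; bidirectional curve fit relative to 0.5% DMSO vehicle. Differentiated human HepaRG cells, 48 h chemical exposure, top concentration 100 uM, half-log steps, eight points.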

Read-out in assay [3]: Pyruvate Dehydrogenase Kinase 4 (PDK4), PDK4 (gene 5166)
The assay is described as follows: LTEA_HepaRG_PDK4: Life Technologies and Expression Analysis (LTEA) Assay for Pyruvate Dehydrogenase Kinase 4 (PDK4) using HepaRG (AID 2283525). Particulars: mRNA level, 48 h; actives raise or lower the signal. Put shortly:
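HepaRG (human liver line), 48 h chemical exposure, 8-pt half-log CRC top 100 uM, 0.5% DMSO vehicle, duplicates. Readout: TaqMan qRT-PCR of PDK4 mRNA, housekeeping-normalized; gain/loss fit relative to DMSO baseline.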

Read-out in assay [4]: Nuclear factor erythroid 2-related factor 2 (Homo sapiens) (UniProt Q16236)
The assay is described as follows: LTEA_HepaRG_NFE2L2: Life Technologies and Expression Analysis (LTEA) Assay for Nuclear factor erythroid 2-related factor 2 (NFE2L2) Transcription Factor using HepaRG (AID 2283527).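 Further: TaqMan qRT-PCR transcript level normalised to ACTB GAPDH and POLR2A housekeeping genes.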 The note with it: mRNA level, 48 h; actives raise or lower the signal. The method, boiled down: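 HepaRG, 48 h dosing, 8-pt half-log series from 100 uM in 0.5% DMSO, duplicates. Read-out: NFE2L2 mRNA by qRT-PCR (ACTB/GAPDH/POLR2A normalization). Bidirectional curve fit vs DMSO baseline.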

Read-out in assay [5]: succinate dehydrogenase complex iron sulfur subunit B (SDHB), SDHB (gene 6390)
Nature of the assay: LTEA_HepaRG_SDHB: Life Technologies and Expression Analysis (LTEA) Assay for succinate dehydrogenase complex iron sulfur subunit B (SDHB) using HepaRG (AID 2283528). The note with it: mRNA level, 48 h; actives raise or lower the signal. The method, boiled down: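 Readout is SDHB transcript level by qRT-PCR, normalised to three housekeeping genes and fitted bidirectionally against 0.5% DMSO vehicle. Human HepaRG cells were treated for 48 h at up to 100 uM.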

Read-out in assay [6]: Signal transducer and activator of transcription 3 (Homo sapiens) (UniProt P40763)
Nature of the assay: LTEA_HepaRG_STAT3: Life Technologies and Expression Analysis (LTEA) Assay for Signal transducer and activator of transcription (STAT3) using HepaRG (AID 2283529). The note with it: mRNA level, 48 h; actives raise or lower the signal. Put shortly: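 HepaRG, 48 h exposure, 8-pt half-log series (top 100 uM), 0.5% DMSO vehicle, duplicates. Readout: STAT3 transcript by Fluidigm qRT-PCR, housekeeping-normalized; bidirectional fit vs DMSO baseline.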

Read-out in assay [7]: solute carrier (SLCO1B1), SLCO1B1 (gene 10599)
Nature of the assay: LTEA_HepaRG_SLCO1B1: Life Technologies and Expression Analysis (LTEA) Assay for solute carrier (SLCO1B1) using HepaRG (AID 2283530). Particulars: mRNA level, 48 h; actives raise or lower the signal. The method, boiled down: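 Differentiated human HepaRG cells, plated 48 h, switched to serum-free induction medium and exposed in duplicate for 48 h to 8 half-log concentrations (top 100 uM) in 0.5% DMSO. SLCO1B1 mRNA by TaqMan qRT-PCR, normalized to ACTB/GAPDH/POLR2A.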

Read-out in assay [8]: sulfotransferase 2A1 (SULT2A1), SULT2A1 (gene 6822)
The assay is described as follows: LTEA_HepaRG_SULT2A1: Life Technologies and Expression Analysis (LTEA) Assay for sulfotransferase 2A1 (SULT2A1) using HepaRG (AID 2283531). Particulars: mRNA level, 48 h; actives raise or lower the signal. Put shortly:
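Differentiated human HepaRG cells in serum-free induction medium were exposed for 48 h to eight half-log concentrations (top 100 uM, 0.5% DMSO). SULT2A1 mRNA was measured by qRT-PCR, normalized to ACTB, GAPDH and POLR2A, and fitted bidirectionally against DMSO.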

Read-out in assay [9]: Transforming Growth Factor (TGFA), TGFA (gene 7039)
Nature of the assay: LTEA_HepaRG_TGFA: Life Technologies and Expression Analysis (LTEA) Assay for Transforming Growth Factor (TGFA) using HepaRG (AID 2283532). The note with it: mRNA level, 48 h; actives raise or lower the signal. Put shortly:
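qRT-PCR read-out of TGFA transcript, normalized to three housekeeping genes, fitted bidirectionally against 0.5% DMSO baseline. Human HepaRG cultures received chemicals for 48 h at eight half-log concentrations, top 100 uM.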

Read-out in assay [10]: Transforming Growth Factor (TGFB1), TGFB1 (gene 7040)
The assay is described as follows: LTEA_HepaRG_TGFB1: Life Technologies and Expression Analysis (LTEA) Assay for Transforming Growth Factor (TGFB1) Transporter using HepaRG (AID 2283533). The note with it: mRNA level, 48 h; actives raise or lower the signal. The method, boiled down:
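Differentiated human HepaRG cells in serum-free induction medium were exposed in duplicate for 48 h to eight concentrations (top 100 uM, half-log steps, 0.5% DMSO). TGFB1 mRNA was quantified by qRT-PCR, normalized to ACTB, GAPDH, POLR2A, and fitted bidirectionally against DMSO.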

Read-out in assay [11]: TIMP1, TIMP1 (gene 7076)
Nature of the assay: LTEA_HepaRG_TIMP1: Life Technologies and Expression Analysis (LTEA) Assay for TIMP1 using HepaRG (AID 2283534). Particulars: mRNA level, 48 h; actives raise or lower the signal. The method, boiled down:
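Differentiated human HepaRG cells in serum-free induction medium were exposed 48 h to chemicals (8 half-log concentrations, top 100 uM, 0.5% DMSO). TIMP1 mRNA was quantified by TaqMan qRT-PCR, normalized to ACTB/GAPDH/POLR2A; bidirectional fit versus DMSO.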

Read-out in assay [12]: Tumor necrosis factor receptor 1 (TNFRSF1A), TNFRSF1A (gene 7132)
Nature of the assay: LTEA_HepaRG_TNFRSF1A: Life Technologies and Expression Analysis (LTEA) Assay for Tumor necrosis factor receptor 1 (TNFRSF1A) using HepaRG (AID 2283535). Particulars: mRNA level, 48 h; actives raise or lower the signal. The method, boiled down: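 Differentiated human HepaRG cells were exposed in duplicate for 48 h in serum-free induction medium to eight concentrations (top 100 uM, half-log steps, 0.5% DMSO). TNFRSF1A mRNA was quantified by qRT-PCR, normalized to ACTB, GAPDH and POLR2A, then fitted bidirectionally against DMSO.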

Read-out in assay [13]: Thyroid Hormone Responsive (THRSP), THRSP (gene 7069)
The assay is described as follows: LTEA_HepaRG_THRSP: Life Technologies and Expression Analysis (LTEA) Assay for Thyroid Hormone Responsive (THRSP) using HepaRG (AID 2283536). The note with it: mRNA level, 48 h; actives raise or lower the signal. Put shortly: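 qRT-PCR read-out (Fluidigm TaqMan), housekeeping-normalized (ACTB/GAPDH/POLR2A). HepaRG, 48 h chemical exposure, 8-pt half-log series from 100 uM in 0.5% DMSO, duplicates. Bidirectional curve fit vs 0.5% DMSO baseline.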

Read-out in assay [14]: Cellular tumor antigen p53 (Homo sapiens) (UniProt P04637)
Nature of the assay: LTEA_HepaRG_TP53: Life Technologies and Expression Analysis (LTEA) Assay for Tumor Protein P53 (TP53) using HepaRG (AID 2283537). The note with it: mRNA level, 48 h; actives raise or lower the signal. The method, boiled down:
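Read-out is TP53 transcript level by microfluidic qRT-PCR, normalised to three housekeeping genes and fitted bidirectionally against DMSO. Human HepaRG cells received compounds for 48 h, highest concentration 100 uM.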

Read-out in assay [15]: UDP glucuronosyltransferase (UGT1A1), UGT1A1 (gene 54658)
Nature of the assay: LTEA_HepaRG_UGT1A1: Life Technologies and Expression Analysis (LTEA) Assay for UDP glucuronosyltransferase (UGT1A1) using HepaRG (AID 2283538). Particulars: mRNA level, 48 h; actives raise or lower the signal. Put shortly: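 Cells are plated, cultured 48 h, switched to serum-free induction medium, then dosed 48 h at eight concentrations (max 100 uM, 0.5% DMSO). RNA is isolated and UGT1A1 expression measured by qRT-PCR; changes versus DMSO are fitted in both directions.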

Read-out in assay [16]: UDP glucuronosyltransferase (UGT1A6), UGT1A6 (gene 54578)
Nature of the assay: LTEA_HepaRG_UGT1A6: Life Technologies and Expression Analysis (LTEA) Assay for UDP glucuronosyltransferase (UGT1A6) using HepaRG (AID 2283539). Particulars: mRNA level, 48 h; actives raise or lower the signal. The method, boiled down: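 Human HepaRG cells were dosed for 48 h in serum-free induction medium with 0.5% DMSO vehicle, eight-point half-log series from 100 uM, in duplicate. UGT1A6 mRNA was measured by qRT-PCR, normalized to ACTB, GAPDH, POLR2A, and fitted bidirectionally against DMSO.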

The nature of assay [17]: LTEA_HepaRG_LDH_cytotoxicity: Cytotoxicity Assessment in the Life Technologies and Expression Analysis (LTEA) Assay (AID 2283563; active means hit-call score of the fitted dose curve at least 0.9, where 1 is the maximum;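 on AC50: LDH activity released into spent culture medium as a marker of cell death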). The method, boiled down: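 Differentiated human HepaRG cells, plated 48 h beforehand, were switched to serum-free induction medium and exposed for 48 h to eight half-log concentrations (top 100 uM) in 0.5% DMSO. LDH was measured in spent medium; activity was fitted relative to DMSO vehicle.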

Read-out in assay [18]: X-box binding protein 1 (XBP1), XBP1 (gene 7494)
The assay is described as follows: LTEA_HepaRG_XBP1: Life Technologies and Expression Analysis (LTEA) Assay for X-box binding protein 1 (XBP1) using HepaRG (AID 2283540). The note with it: mRNA level, 48 h; actives raise or lower the signal. Put shortly: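 Differentiated human HepaRG cells in serum-free induction medium were exposed in duplicate for 48 h to eight half-log concentrations up to 100 uM in 0.5% DMSO. XBP1 mRNA was quantified by qRT-PCR, normalised to ACTB, GAPDH and POLR2A, with bidirectional fitting against DMSO.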

Read-out in assay [19]: NAD(P)H dehydrogenase [quinone] 1 (NQO1), NQO1 (gene 1728)
The assay is described as follows: LTEA_HepaRG_NQO1: Life Technologies and Expression Analysis (LTEA) Assay for NAD(P)H dehydrogenase [quinone] 1 (NQO1) using HepaRG (AID 2283526). The note with it: mRNA level, 48 h; actives raise or lower the signal. The method, boiled down:
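Transcript induction or suppression is quantified by qRT-PCR in human HepaRG liver cells dosed for 48 hours. Eight half-log concentrations topping at 100 uM are used, with 0.5% DMSO as vehicle and baseline.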

Assay [20] can be described thus: ATG_XTT_Cytotoxicity: Cytotoxicity Assessment in the Attagene TRANS-FACTORIAL HepG2 Assay (AID 2283584; active means hit-call score of the fitted dose curve at least 0.9, where 1 is the maximum). Put shortly: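 HepG2 human liver cells, transiently transfected with multiple GAL4-UAS reporter units, were dosed and read at 24 h by XTT as cell number. Loss of signal was fitted relative to DMSO negative control baseline.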

Chain of Signal transducer and activator of transcription 3 (Homo sapiens) (P40763 whole entry, looked up): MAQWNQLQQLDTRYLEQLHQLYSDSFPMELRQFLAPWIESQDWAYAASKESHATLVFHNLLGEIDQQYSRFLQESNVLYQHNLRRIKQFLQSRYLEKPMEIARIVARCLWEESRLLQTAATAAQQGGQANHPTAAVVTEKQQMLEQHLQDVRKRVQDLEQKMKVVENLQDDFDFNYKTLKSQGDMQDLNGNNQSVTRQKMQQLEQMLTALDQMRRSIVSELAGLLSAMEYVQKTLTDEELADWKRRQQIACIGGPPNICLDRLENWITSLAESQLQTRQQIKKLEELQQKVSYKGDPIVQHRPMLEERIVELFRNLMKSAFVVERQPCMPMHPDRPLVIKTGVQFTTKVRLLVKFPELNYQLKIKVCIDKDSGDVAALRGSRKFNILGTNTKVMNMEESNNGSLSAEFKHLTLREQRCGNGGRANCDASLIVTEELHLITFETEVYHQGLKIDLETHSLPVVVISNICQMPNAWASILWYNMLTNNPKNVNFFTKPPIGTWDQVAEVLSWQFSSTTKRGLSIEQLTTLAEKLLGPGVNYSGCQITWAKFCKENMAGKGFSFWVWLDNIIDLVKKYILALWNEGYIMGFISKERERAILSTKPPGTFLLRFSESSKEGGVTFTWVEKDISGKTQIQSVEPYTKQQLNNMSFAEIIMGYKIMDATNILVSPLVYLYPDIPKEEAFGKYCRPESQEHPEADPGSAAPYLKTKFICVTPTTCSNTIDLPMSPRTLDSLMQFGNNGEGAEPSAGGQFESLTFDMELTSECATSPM
Chain of Nuclear factor erythroid 2-related factor 2 (Homo sapiens) (Q16236 whole entry, looked up): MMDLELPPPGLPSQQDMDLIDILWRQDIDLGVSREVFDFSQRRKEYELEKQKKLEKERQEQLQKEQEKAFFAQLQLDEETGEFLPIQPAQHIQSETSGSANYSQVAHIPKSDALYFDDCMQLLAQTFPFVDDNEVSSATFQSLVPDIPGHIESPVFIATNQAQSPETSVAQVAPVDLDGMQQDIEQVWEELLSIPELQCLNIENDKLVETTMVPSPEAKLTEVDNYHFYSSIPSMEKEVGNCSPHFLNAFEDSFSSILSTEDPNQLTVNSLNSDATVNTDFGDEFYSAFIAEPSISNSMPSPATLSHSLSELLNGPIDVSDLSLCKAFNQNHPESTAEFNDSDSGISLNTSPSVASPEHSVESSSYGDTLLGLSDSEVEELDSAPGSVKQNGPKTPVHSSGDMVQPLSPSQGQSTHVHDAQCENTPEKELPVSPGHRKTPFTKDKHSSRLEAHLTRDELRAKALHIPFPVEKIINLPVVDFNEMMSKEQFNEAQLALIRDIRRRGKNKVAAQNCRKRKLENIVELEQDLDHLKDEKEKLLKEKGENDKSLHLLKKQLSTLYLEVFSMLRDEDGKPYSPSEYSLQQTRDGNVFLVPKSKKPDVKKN
Chain of Cellular tumor antigen p53 (Homo sapiens) (P04637 whole entry, looked up): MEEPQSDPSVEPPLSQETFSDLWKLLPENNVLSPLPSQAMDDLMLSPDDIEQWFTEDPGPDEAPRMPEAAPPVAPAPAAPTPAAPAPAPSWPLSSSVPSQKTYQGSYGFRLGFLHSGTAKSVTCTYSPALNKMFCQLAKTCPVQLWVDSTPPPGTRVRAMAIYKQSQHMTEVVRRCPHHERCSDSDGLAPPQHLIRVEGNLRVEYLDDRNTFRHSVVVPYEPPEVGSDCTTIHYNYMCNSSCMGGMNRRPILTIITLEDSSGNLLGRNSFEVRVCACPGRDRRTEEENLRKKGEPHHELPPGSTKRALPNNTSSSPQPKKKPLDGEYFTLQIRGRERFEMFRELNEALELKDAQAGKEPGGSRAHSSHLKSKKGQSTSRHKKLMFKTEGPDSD

For the molecule `CC(C)=CCC/C(C)=C/CO`, the outcome in assay [1], in assay [2], in assay [3], in assay [4], in assay [5] and in assay [6] was inactive. In addition, the call in assay [7], in [8], in assay [9], in assay [10], in [11] and in [12] was inactive. The outcome in assay [13], in assay [14], in assay [15], in assay [16] and in assay [17] was inactive.
In the case of `CC(C)CCCCCCOC(=O)c1ccc(C(=O)OCCCCCCC(C)C)c(C(=O)OCCCCCCC(C)C)c1`, the call in assay [1], in [2], in [3], in [4], in assay [5] and in [6] was inactive. The molecule was classed as inactive in assay [7], in assay [8], in assay [9], in assay [10], in assay [11] and in assay [12]. Further, the molecule was classed as inactive in assay [14], in assay [15], in assay [16], in assay [18] and in assay [17].
As for `CCN(C(=O)c1cc(C)cc(OC[C@H](C)Nc2ccncc2)c1)C(C)C`, the result in assay [1], in assay [19], in assay [4], in assay [5], in assay [6] and in assay [7] was inactive. Moreover, the result in [8], in assay [9], in assay [10], in [11], in [16] and in assay [18] was inactive. The AC50 – broadly, the concentration giving half of the maximal activity seen – is 33.8 µM (active) in [2]; 0.172 µM (active) in assay [12]; 6.4 µM (active) in assay [13]; 9.37 µM (active) in assay [14]; 6.7 µM (active) in assay [15]; 49.7 µM (active) in [17].
Take `C=CC(=C)CCC=C(C)C`: the outcome in assay [1], in assay [2], in [3], in [4], in assay [5] and in assay [6] was inactive. In addition, the call in assay [7], in assay [8], in [9], in [10], in assay [11] and in [12] was inactive. Besides, the result in assay [13], in assay [14], in assay [15], in assay [16], in assay [18] and in [17] was inactive. In [20], the molecule was classed as inactive.
